# Reference: the supplement of paper PMC10646978
# ± gives the standard deviation.
# How the values were obtained:
# Settings in all cases: modulator concentration 10 µM
# [1] = test system: RAW-Dual (murine macrophage reporter line); assay: NF-kB reporter (SEAP) activity fold change vs agonist alone; higher = enhanced NF-kB activity
# Procedure, shortened: (§1)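 RAW-Dual murine macrophage reporter cells were seeded at 50 000 per well in 384-well plates and pre-incubated 1 hour at 37 °C with compound pin-transferred to 10 μM final. After 1 hour, a PRR agonist was added and cells incubated overnight. Supernatant NF-κB (SEAP, QUANTI-Blue, 620 nm absorbance) and IRF (Lucia luciferase, QUANTI-Luc, luminescence) signals were divided by the mean agonist-only control on the same plate to give fold change. Two replicate plates were averaged, with errors by propagation.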
# [2] = test system: RAW-Dual (murine macrophage reporter line); assay: IRF reporter (Lucia luciferase) activity fold change vs agonist alone; higher = enhanced IRF activity
# Procedure, shortened: as §1
# [3] = test system: RAW-Dual (murine macrophage reporter line); assay: viability score (confluency relative to resting cells, overnight) (fraction); higher = more viable, active = viable (0.7 or more)
# Procedure, shortened: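 Two confluency masks, generated with IncuCyte software over all imaged wells, were applied to IncuCyte images of RAW-Dual macrophages. The cells, in 384-well plates, had been exposed overnight to 10 μM final compound. The viability score is confluency as a fraction of resting cells, and a compound met the cutoff only with both masks above 70% of resting cells.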
# [4] = agonist: CpG ODN 1826 0.5 ug/mL
Structure (SMILES),"NF-kB reporter [1, 4]",NF-kB reporter ([1]; agonist: LPS 0.1 ug/mL),NF-kB reporter ([1]; agonist: MPLA […]),IRF reporter ([2]; agonist: 3'3'-cGAMP 10 ug/mL),IRF reporter ([2]; agonist: LPS 0.1 ug/mL),IRF reporter ([2]; agonist: MPLA […]),viability score [3]
Cc1ccc(S(=O)(=O)n2nc(C)c(C)c2C)cc1C,0.929 ± 0.047,1.11 ± 0.11,1.05 ± 0.068,1.07 ± 0.068,1.2 ± 0.16,1.26 ± 0.34,1.01 (active)
Cc1ccc(C=C2Oc3c(ccc(O)c3CN3CCN(CCO)CC3)C2=O)cc1,1.12 ± 0.086,1.01 ± 0.13,1.19 ± 0.11,1.02 ± 0.038,1.39 ± 0.21,1.55 ± 0.3,1.02 (active)
CCn1c(=O)c(-c2ccn[nH]2)cc2c(C)nc(N)nc21,0.877 ± 0.054,1.01 ± 0.093,1.17 ± 0.065,1.01 ± 0.048,1.33 ± 0.23,1.45 ± 0.53,1 (active)
Cc1c(C(=O)OC(C)C)sc(NC(=O)C(F)(F)F)c1C(=O)OC(C)C,1.4 ± 0.08,1.01 ± 0.076,1.05 ± 0.032,0.781 ± 0.028,0.937 ± 0.067,1.19 ± 0.22,0.993 (active)
Oc1cc(O)c2c(c1)OC(c1ccc(O)c(O)c1)C(O)C2 (stereo not drawn),0.936 ± 0.098,0.859 ± 0.087,1.05 ± 0.1,0.891 ± 0.028,1.13 ± 0.17,1.29 ± 0.32,1.06 (active)
CNC(=NC#N)NCCSCc1nc[nH]c1C,0.952 ± 0.073,0.94 ± 0.11,1.03 ± 0.16,1.01 ± 0.032,1.21 ± 0.14,1.36 ± 0.16,1.03 (active)
O=C(O)c1cc([N+](=O)[O-])c(Nc2cccc3ccccc23)c([N+](=O)[O-])c1,0.879 ± 0.05,1.05 ± 0.068,0.888 ± 0.074,0.965 ± 0.057,1.31 ± 0.12,1.13 ± 0.22,1.01 (active)
O=C(NC1CCOCC1)N1CCOC(c2cc(Cl)cc(Cl)c2)C1 (stereo not drawn),0.83 ± 0.036,1.05 ± 0.083,1.09 ± 0.06,0.971 ± 0.045,1.35 ± 0.27,1.54 ± 0.52,0.968 (active)
O=C1CC(c2ccc(O)cc2)Oc2cc(O)cc(O)c21 (stereo not drawn),1.31 ± 0.34,1.27 ± 0.17,1.21 ± 0.077,0.746 ± 0.031,1.09 ± 0.14,1.13 ± 0.11,1 (active)
Clc1ccc2c(c1)C(N1CCNCC1)=Nc1ccccc1O2,0.996 ± 0.26,1.02 ± 0.066,0.969 ± 0.07,0.893 ± 0.03,1.2 ± 0.25,1.28 ± 0.13,0.637 (inactive)
O=C(NCC1(O)CCOc2ccccc21)c1ccccc1C(F)(F)F (stereo not drawn),1.85 ± 0.095,1.31 ± 0.24,1.95 ± 0.67,0.687 ± 0.44,0.669 ± 0.34,0.721 ± 0.084,0.574 (inactive)
COc1ccccc1NS(=O)(=O)c1cc2c3c(c1)CC(=O)N3CCC2,0.967 ± 0.088,1.03 ± 0.096,1.07 ± 0.071,0.992 ± 0.035,1.09 ± 0.15,0.871 ± 0.11,1.01 (active)
CC(=O)N1CCN(c2ccc(OC[C@H]3CO[C@](Cn4ccnc4)(c4ccc(Cl)cc4Cl)O3)cc2)CC1,0.723 ± 0.072,1.06 ± 0.071,1.03 ± 0.025,0.925 ± 0.094,1.07 ± 0.15,1.07 ± 0.27,1 (active)
CC(C)(C(=O)O)c1ccc(C(O)CCCN2CCC(C(O)(c3ccccc3)c3ccccc3)CC2)cc1.Cl (stereo not drawn),1.47 ± 0.22,1.28 ± 0.39,1.01 ± 0.067,0.924 ± 0.029,1.05 ± 0.48,1.19 ± 0.09,0.983 (active)
